Of roughly 6,500 targets only a part is listed; those with a hit were picked by preference. About 2% of all pairs of compound and target were hits. Values without a mark were called inactive.

The record followed here is the supplement of paper PMC11006884.

UniProt Q9NVP2, sequence (Q9NVP2 whole entry, looked up): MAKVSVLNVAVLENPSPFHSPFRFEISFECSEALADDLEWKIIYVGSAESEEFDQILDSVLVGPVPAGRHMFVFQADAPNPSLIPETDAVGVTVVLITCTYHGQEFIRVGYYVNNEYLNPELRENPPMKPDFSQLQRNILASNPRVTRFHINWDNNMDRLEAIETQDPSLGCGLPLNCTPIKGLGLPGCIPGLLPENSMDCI
UniProt Q9UKF6, sequence (Q9UKF6 whole entry, looked up): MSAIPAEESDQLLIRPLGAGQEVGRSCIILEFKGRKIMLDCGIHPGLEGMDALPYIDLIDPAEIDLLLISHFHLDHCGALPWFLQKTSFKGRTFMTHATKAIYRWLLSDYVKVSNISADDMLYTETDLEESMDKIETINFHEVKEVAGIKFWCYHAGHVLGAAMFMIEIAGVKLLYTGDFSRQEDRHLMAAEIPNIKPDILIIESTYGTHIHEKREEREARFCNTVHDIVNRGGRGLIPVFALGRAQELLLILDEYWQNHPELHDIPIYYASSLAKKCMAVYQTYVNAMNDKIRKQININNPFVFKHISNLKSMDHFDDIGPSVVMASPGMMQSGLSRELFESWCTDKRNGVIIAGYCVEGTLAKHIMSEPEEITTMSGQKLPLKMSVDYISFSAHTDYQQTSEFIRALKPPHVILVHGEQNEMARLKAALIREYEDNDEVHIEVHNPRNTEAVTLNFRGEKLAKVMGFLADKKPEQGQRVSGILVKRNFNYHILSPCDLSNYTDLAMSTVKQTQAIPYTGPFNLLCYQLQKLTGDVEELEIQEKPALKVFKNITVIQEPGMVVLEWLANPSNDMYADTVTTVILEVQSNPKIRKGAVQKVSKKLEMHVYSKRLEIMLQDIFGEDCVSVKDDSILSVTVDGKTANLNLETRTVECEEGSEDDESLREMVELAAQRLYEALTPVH
UniProt Q9NSD9, sequence (Q9NSD9 whole entry, looked up): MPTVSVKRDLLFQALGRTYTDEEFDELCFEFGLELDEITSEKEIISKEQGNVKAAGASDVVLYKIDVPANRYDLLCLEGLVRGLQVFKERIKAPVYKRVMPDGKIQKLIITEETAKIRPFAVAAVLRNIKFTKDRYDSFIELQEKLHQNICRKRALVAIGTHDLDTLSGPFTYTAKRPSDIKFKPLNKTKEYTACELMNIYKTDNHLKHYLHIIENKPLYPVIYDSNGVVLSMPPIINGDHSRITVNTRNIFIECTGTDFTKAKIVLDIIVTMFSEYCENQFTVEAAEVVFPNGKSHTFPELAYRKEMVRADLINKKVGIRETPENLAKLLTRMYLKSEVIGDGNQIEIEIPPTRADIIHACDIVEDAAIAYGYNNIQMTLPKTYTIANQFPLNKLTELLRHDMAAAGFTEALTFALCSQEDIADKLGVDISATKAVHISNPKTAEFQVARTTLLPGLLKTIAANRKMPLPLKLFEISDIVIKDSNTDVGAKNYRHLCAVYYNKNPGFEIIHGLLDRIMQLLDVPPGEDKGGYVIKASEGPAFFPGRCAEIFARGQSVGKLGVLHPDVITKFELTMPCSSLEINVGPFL
UniProt Q9H4H8, sequence (Q9H4H8 whole entry, looked up): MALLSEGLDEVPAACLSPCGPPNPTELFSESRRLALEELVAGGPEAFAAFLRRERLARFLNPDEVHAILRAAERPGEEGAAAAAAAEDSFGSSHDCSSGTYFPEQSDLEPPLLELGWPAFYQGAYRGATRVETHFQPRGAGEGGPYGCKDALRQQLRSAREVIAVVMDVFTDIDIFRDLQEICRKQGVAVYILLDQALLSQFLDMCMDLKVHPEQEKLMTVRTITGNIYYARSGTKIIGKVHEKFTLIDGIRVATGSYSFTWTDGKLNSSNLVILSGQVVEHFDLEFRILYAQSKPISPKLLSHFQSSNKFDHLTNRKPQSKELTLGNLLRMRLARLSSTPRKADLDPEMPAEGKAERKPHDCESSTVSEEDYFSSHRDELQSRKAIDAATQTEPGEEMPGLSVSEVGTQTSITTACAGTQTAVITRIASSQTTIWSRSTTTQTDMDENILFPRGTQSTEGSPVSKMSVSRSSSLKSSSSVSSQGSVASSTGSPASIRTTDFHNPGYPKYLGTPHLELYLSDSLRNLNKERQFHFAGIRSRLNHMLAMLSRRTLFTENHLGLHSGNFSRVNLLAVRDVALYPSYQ
UniProt Q9HCK1, sequence (Q9HCK1 whole entry): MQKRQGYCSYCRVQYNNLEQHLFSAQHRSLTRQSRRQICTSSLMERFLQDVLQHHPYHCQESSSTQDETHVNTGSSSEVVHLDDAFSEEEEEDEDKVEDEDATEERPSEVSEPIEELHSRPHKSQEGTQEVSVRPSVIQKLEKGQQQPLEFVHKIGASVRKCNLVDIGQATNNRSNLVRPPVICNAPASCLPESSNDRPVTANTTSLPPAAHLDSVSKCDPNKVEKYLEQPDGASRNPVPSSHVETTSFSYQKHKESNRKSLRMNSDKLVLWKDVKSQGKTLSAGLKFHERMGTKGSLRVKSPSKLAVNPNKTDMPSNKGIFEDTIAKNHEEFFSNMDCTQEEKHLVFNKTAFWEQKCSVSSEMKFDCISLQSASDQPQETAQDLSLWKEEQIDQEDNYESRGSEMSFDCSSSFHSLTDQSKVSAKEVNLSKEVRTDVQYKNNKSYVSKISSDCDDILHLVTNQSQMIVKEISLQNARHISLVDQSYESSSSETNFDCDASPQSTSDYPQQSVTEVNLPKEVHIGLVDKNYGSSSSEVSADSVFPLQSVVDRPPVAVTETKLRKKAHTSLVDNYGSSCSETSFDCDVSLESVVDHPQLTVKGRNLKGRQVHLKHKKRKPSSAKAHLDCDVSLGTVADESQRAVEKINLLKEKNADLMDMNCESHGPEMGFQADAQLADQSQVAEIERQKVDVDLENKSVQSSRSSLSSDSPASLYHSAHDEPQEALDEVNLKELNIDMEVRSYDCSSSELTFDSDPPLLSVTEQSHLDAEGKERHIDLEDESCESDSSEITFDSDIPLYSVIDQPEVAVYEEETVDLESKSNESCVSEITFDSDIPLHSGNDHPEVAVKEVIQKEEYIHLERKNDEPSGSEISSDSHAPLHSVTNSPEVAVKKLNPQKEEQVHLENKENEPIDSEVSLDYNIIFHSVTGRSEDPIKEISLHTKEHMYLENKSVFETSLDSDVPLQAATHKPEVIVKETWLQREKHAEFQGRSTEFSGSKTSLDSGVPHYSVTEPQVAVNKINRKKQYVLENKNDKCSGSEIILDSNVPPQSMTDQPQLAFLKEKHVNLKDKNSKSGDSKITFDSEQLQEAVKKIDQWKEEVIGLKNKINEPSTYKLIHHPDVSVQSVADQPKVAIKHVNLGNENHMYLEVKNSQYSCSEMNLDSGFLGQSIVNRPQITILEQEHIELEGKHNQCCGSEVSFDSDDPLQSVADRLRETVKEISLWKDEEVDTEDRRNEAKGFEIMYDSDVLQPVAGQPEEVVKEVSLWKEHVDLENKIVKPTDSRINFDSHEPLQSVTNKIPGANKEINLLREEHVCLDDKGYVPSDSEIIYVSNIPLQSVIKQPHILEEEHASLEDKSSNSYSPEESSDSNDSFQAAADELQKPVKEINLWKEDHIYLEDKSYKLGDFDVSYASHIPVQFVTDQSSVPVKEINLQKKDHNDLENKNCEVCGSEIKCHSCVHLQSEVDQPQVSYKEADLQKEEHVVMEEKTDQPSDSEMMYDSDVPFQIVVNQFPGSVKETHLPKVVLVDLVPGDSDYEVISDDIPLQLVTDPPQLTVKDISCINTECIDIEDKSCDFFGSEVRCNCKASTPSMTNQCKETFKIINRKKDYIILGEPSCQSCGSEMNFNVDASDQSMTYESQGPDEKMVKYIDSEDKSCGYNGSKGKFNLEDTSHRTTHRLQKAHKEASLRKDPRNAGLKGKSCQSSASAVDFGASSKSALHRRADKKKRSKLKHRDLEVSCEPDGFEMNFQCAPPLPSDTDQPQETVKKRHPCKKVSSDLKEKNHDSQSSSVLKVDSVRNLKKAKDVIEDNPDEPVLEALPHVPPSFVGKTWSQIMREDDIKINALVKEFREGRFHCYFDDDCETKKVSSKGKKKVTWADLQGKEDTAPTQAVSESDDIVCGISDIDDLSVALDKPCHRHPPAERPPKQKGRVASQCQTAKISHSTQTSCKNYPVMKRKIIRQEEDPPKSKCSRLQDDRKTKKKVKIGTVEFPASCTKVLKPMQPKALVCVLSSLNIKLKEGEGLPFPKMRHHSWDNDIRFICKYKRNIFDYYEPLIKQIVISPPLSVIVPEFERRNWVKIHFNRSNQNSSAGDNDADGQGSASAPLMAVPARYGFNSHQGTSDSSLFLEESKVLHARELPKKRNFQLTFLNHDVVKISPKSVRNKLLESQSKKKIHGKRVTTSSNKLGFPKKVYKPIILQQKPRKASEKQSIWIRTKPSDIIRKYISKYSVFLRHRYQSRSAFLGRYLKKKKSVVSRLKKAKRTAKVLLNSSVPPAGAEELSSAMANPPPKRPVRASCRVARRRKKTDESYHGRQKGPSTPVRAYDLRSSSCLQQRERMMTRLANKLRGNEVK
UniProt Q9UJW0, sequence (Q9UJW0 whole entry, looked up): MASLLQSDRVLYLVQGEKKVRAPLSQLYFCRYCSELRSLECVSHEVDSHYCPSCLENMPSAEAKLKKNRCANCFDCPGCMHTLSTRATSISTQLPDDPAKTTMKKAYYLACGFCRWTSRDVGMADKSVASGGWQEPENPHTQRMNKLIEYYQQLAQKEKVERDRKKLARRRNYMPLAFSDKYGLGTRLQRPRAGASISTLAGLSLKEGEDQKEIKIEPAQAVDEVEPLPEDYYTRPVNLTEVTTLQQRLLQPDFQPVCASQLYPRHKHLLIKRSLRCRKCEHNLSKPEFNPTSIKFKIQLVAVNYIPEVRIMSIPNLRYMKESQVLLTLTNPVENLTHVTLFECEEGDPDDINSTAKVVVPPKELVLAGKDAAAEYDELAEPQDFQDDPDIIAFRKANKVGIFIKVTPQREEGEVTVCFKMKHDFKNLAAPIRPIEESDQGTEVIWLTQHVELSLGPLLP
UniProt Q9NR33, sequence (Q9NR33 whole entry): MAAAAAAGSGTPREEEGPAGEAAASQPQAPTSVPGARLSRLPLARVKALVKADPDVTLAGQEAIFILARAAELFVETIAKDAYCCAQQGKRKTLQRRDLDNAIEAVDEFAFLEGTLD

Compound in the assay: COC(=O)C#Cc1ccccc1 [methyl 3-phenylpropiolate]
The experiment in a line: log2 ratio of iodoacetamide-alkyne labeling of the cysteine site, DMSO over compound (competition); higher = stronger covalent engagement of the cysteine by the compound, active = 1 or more. The settings on record: 500 µM; treatment time 1 h; system: HEK293T cell lysate. In a few lines: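 Reporter intensities give each cysteine's log2 competition ratio as the mean of control channels over the mean of compound channels. The samples were HEK293T lysate (2 mg/mL) given vehicle or electrophile (500 µM, 1 h, ambient temperature), then iodoacetamide alkyne (1 h), followed by click coupling to sCIP-TMT reagents, pooling, trypsin digestion overnight at 37 °C, streptavidin enrichment, acid elution, Orbitrap Eclipse LC-MS/MS with FAIMS and FragPipe quantification. Duplicate channels and three replicates were run, and cysteines quantified in only one replicate were discarded.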
CPSF2 C765 (UniProt Q9P2I0): the “log2 ratio of iodoacetamide-alkyne labeling” value (“log2 ratio” for short) is 1.01 (active).
The result for FAM169A C138 (UniProt Q9Y6X4) reads 0.201.
Take POLE4 C84 (UniProt Q9NR33): the “log2 ratio” value was -0.0179.
The same measure for AIM1 C976 (UniProt Q9Y4K1): 0.347; for AFG3L2 C525 (UniProt Q9Y4W6): 0.198.
The result for DDX19A C224 (UniProt Q9NUU7) reads 0.0835; that for MAGED2 C516 (UniProt Q9UNF1), 0.293; that for DCTN4 C41 (UniProt Q9UJW0), 0.309.
With ASF1B C178 (UniProt Q9NVP2), the “log2 ratio” value was 1.22 (active).
The same measure for JMJD4 C101 (UniProt Q9H9V9): 0.898.
The result for UniProt Q9BYG3_C269 reads 0.771.
The result for RCC2 C428 (UniProt Q9P258) reads 0.696; that for FAM120A C892 (UniProt Q9NZB2), 1.45 (active).
As to DLGAP4 C726 (UniProt Q9Y2H0), the “log2 ratio” value is 0.74.
The result for NFU1 C210 (UniProt Q9UMS0) reads 1.06 (active); that for FARSB C195 (UniProt Q9NSD9), 0.621; that for MTPAP C242 (UniProt Q9NVV4), 0.146.
The same measure for EIF2B3 C64 (UniProt Q9NR50): 0.548.
For UniProt Q9UK61_C429, the “log2 ratio” value is 0.233.
The same measure for CPSF3 C655 (UniProt Q9UKF6): 0.293; for FAM83D C15 (UniProt Q9H4H8): 1.11 (active).
The result for ZDBF2 C628 (UniProt Q9HCK1) reads 0.47.
